According to publication PMC11006913:
Where a chain is given by its changes, count along the chain named.

Legend:
Assay in all cases: PBM; 200 nM protein, PBS
Details in all cases: dsDNA, one strand shown
PAX4 [1] = biological target: T1, PAX4 (Homo sapiens, UniProt O43316 9-242, R200K)
T1 sequence: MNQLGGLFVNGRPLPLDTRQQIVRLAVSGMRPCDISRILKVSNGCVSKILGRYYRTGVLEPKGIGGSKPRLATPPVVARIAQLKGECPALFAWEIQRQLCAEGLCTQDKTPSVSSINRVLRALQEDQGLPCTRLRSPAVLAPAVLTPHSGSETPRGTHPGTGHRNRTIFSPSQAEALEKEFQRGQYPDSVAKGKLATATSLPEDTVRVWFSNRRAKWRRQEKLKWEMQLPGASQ

PAX4 [2] = biological target: T2, PAX4 (Homo sapiens, UniProt O43316 9-242)
T2 sequence: T1 sequence with K192R

PAX4 [3] = biological target: T3, PAX4 (Homo sapiens, UniProt O43316 9-242, R200Q)
T3 sequence: T1 sequence with K192Q

PAX4 [4] = biological target: T4, PAX4 (Homo sapiens, UniProt O43316 9-242, F177V)
T4 sequence: T1 sequence with F169V, K192R

PAX4 [5] = biological target: T5, PAX4 (Homo sapiens, UniProt O43316 9-242, F177Y)
T5 sequence: T1 sequence with F169Y, K192R

PAX4 [6] = biological target: T6, PAX4 (Homo sapiens, UniProt O43316 9-242, R227W)
T6 sequence: T1 sequence with K192R, R219W

VAX1 [7] = biological target: VAX1 (Homo sapiens, UniProt Q5SQQ9 86-172)
Chain of VAX1 (Homo sapiens, UniProt Q5SQQ9 86-172) (Q5SQQ9 86-172): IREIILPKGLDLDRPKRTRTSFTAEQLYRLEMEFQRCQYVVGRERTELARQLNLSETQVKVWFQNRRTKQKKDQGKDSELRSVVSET

VAX1 [8] = biological target: VAX1 (Homo sapiens, UniProt Q5SQQ9 86-172, T142I)
Chain of VAX1 (Homo sapiens, UniProt Q5SQQ9 86-172, T142I) (Q5SQQ9 86-172 T142I): as the sequence (Q5SQQ9 86-172) above, with T57I counted along it

VAX1 [9] = biological target: VAX1 (Homo sapiens, UniProt Q5SQQ9 86-172, K157R)
Chain of VAX1 (Homo sapiens, UniProt Q5SQQ9 86-172, K157R) (Q5SQQ9 86-172 K157R): as the sequence (Q5SQQ9 86-172) above, with K72R counted along it

Sequence	binding signal (PAX4 [1])	binding signal (PAX4 [2])	binding signal (PAX4 [3])	binding signal (PAX4 [4])	binding signal (PAX4 [5])	binding signal (PAX4 [6])	binding signal (VAX1 [7])	binding signal (VAX1 [8])	binding signal (VAX1 [9])
CGAATTAA	12 upbm affinity estimate (log intensity, higher = more binding, comparable within an allelic series)	12.6 upbm affinity estimate (log intensity, higher = more binding, comparable within an allelic series)	11.9 upbm affinity estimate (log intensity, higher = more binding, comparable within an allelic series)	10.6 upbm affinity estimate (log intensity, higher = more binding, comparable within an allelic series)	11.2 upbm affinity estimate (log intensity, higher = more binding, comparable within an allelic series)	11.1 upbm affinity estimate (log intensity, higher = more binding, comparable within an allelic series)			
AAATTAGG	11.4 upbm affinity estimate (log intensity, higher = more binding, comparable within an allelic series)	11.9 upbm affinity estimate (log intensity, higher = more binding, comparable within an allelic series)	11.5 upbm affinity estimate (log intensity, higher = more binding, comparable within an allelic series)	10.2 upbm affinity estimate (log intensity, higher = more binding, comparable within an allelic series)	10.5 upbm affinity estimate (log intensity, higher = more binding, comparable within an allelic series)	10.6 upbm affinity estimate (log intensity, higher = more binding, comparable within an allelic series)			
ATGTATTA	11.5 upbm affinity estimate (log intensity, higher = more binding, comparable within an allelic series)	11.8 upbm affinity estimate (log intensity, higher = more binding, comparable within an allelic series)	11.4 upbm affinity estimate (log intensity, higher = more binding, comparable within an allelic series)	10.8 upbm affinity estimate (log intensity, higher = more binding, comparable within an allelic series)	11 upbm affinity estimate (log intensity, higher = more binding, comparable within an allelic series)	11 upbm affinity estimate (log intensity, higher = more binding, comparable within an allelic series)			
CCAGCGCC	9.19 upbm affinity estimate (log intensity, higher = more binding, comparable within an allelic series)	9.3 upbm affinity estimate (log intensity, higher = more binding, comparable within an allelic series)	9.31 upbm affinity estimate (log intensity, higher = more binding, comparable within an allelic series)	9.31 upbm affinity estimate (log intensity, higher = more binding, comparable within an allelic series)	9.23 upbm affinity estimate (log intensity, higher = more binding, comparable within an allelic series)	9.33 upbm affinity estimate (log intensity, higher = more binding, comparable within an allelic series)			
ATACATAT	10.7 upbm affinity estimate (log intensity, higher = more binding, comparable within an allelic series)	10.7 upbm affinity estimate (log intensity, higher = more binding, comparable within an allelic series)	10.8 upbm affinity estimate (log intensity, higher = more binding, comparable within an allelic series)	10.6 upbm affinity estimate (log intensity, higher = more binding, comparable within an allelic series)	10.6 upbm affinity estimate (log intensity, higher = more binding, comparable within an allelic series)	10.6 upbm affinity estimate (log intensity, higher = more binding, comparable within an allelic series)			
ACGAATTA	11.6 upbm affinity estimate (log intensity, higher = more binding, comparable within an allelic series)	12.1 upbm affinity estimate (log intensity, higher = more binding, comparable within an allelic series)	11.7 upbm affinity estimate (log intensity, higher = more binding, comparable within an allelic series)	10.3 upbm affinity estimate (log intensity, higher = more binding, comparable within an allelic series)	11 upbm affinity estimate (log intensity, higher = more binding, comparable within an allelic series)	10.8 upbm affinity estimate (log intensity, higher = more binding, comparable within an allelic series)			
ATTAGGGA	11.1 upbm affinity estimate (log intensity, higher = more binding, comparable within an allelic series)	11.5 upbm affinity estimate (log intensity, higher = more binding, comparable within an allelic series)	11.2 upbm affinity estimate (log intensity, higher = more binding, comparable within an allelic series)	10.1 upbm affinity estimate (log intensity, higher = more binding, comparable within an allelic series)	10.3 upbm affinity estimate (log intensity, higher = more binding, comparable within an allelic series)	10.4 upbm affinity estimate (log intensity, higher = more binding, comparable within an allelic series)			
CAGGCAGG	9.45 upbm affinity estimate (log intensity, higher = more binding, comparable within an allelic series)	8.98 upbm affinity estimate (log intensity, higher = more binding, comparable within an allelic series)	9.63 upbm affinity estimate (log intensity, higher = more binding, comparable within an allelic series)	9.47 upbm affinity estimate (log intensity, higher = more binding, comparable within an allelic series)	9.56 upbm affinity estimate (log intensity, higher = more binding, comparable within an allelic series)	9.49 upbm affinity estimate (log intensity, higher = more binding, comparable within an allelic series)	7.2 upbm affinity estimate (log intensity, higher = more binding, comparable within an allelic series)	7.22 upbm affinity estimate (log intensity, higher = more binding, comparable within an allelic series)	7 upbm affinity estimate (log intensity, higher = more binding, comparable within an allelic series)
CTCGCCTC	9.23 upbm affinity estimate (log intensity, higher = more binding, comparable within an allelic series)	9.21 upbm affinity estimate (log intensity, higher = more binding, comparable within an allelic series)	9.24 upbm affinity estimate (log intensity, higher = more binding, comparable within an allelic series)	9.31 upbm affinity estimate (log intensity, higher = more binding, comparable within an allelic series)	9.3 upbm affinity estimate (log intensity, higher = more binding, comparable within an allelic series)	9.28 upbm affinity estimate (log intensity, higher = more binding, comparable within an allelic series)			
TAATTCGA	11.8 upbm affinity estimate (log intensity, higher = more binding, comparable within an allelic series)	12.4 upbm affinity estimate (log intensity, higher = more binding, comparable within an allelic series)	11.7 upbm affinity estimate (log intensity, higher = more binding, comparable within an allelic series)	10.6 upbm affinity estimate (log intensity, higher = more binding, comparable within an allelic series)	11.2 upbm affinity estimate (log intensity, higher = more binding, comparable within an allelic series)	11 upbm affinity estimate (log intensity, higher = more binding, comparable within an allelic series)			
GCGAGGCC	9.39 upbm affinity estimate (log intensity, higher = more binding, comparable within an allelic series)	9.4 upbm affinity estimate (log intensity, higher = more binding, comparable within an allelic series)	9.36 upbm affinity estimate (log intensity, higher = more binding, comparable within an allelic series)	9.18 upbm affinity estimate (log intensity, higher = more binding, comparable within an allelic series)	9.2 upbm affinity estimate (log intensity, higher = more binding, comparable within an allelic series)	9.27 upbm affinity estimate (log intensity, higher = more binding, comparable within an allelic series)			
